Results on 23 molecules are retold here after PubChem BioAssay (NCATS).

Test [1] deals with Rap guanine nucleotide exchange factor 3 (Homo sapiens) (UniProt O95398). Description: Confirmatory qHTS for antagonist of cAMP-regulated guanine nucleotide exchange factor 3 (EPAC1) (AID 1645880). Also: nearly all actives have a fitted effect of over 55% in size. Also: potency is read from the fitted curve at half-maximal effect.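 As to activity, negative = inhibition: plate controls were DMSO only for no effect and full effect of the ATA control for full effect.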 To be noted: EPAC1 Rap1B-BODIPY-GDP exchange, fluorescence; activity, negative = inhibition: at 115 µM (top of the series). Put shortly: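 Released BODIPY-GDP fluoresces less than Rap1-bound BODIPY-GDP; the signal is followed at 480/540 nm at 5-min intervals over 30 min, after 5 min at room temperature. Reactions contain 100 nM EPAC1, 250 nM RAP1B-BODIPY-GDP and 50 uM GDP; results are normalized to ATA and DMSO.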

The target is the same in test [2]. Briefly: Confirmatory qHTS for agonist of cAMP-regulated guanine nucleotide exchange factor 3 (EPAC1) (AID 1645881).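 Also: EPAC1 catalysed release of BODIPY-GDP from Rap1B seen as fluorescence loss; 100% = effect of cAMP agonist control; nearly all actives have a fitted effect of over 75% in size.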 For orientation: In qHTS, concentration-response curves come from the screen itself.
Test [3] has as its target Rap guanine nucleotide exchange factor 4 (Homo sapiens) (UniProt Q8WZA2). Description: Confirmatory qHTS for agonist of cAMP-regulated guanine nucleotide exchange factor 4 (EPAC2) (AID 1645884).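 Also: nucleotide exchange releases bodipy-GDP from Rap1 and this lowers its fluorescence; % is scaled to controls: 0 for no effect and ±100 for the full control effect; nearly all actives have a fitted effect of over 65% in size.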
The target in test [4] is Rap guanine nucleotide exchange factor 3 (Homo sapiens) (UniProt O95398). Briefly: Counterscreen qHTS for antagonist of cAMP-regulated guanine nucleotide exchange factor 3 (EPAC1) (AID 1645888). Also: % of control where 0% means no effect. Put shortly: (§1)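 Rap1B–BODIPY-GDP (250 nM) with 50 uM GDP; compounds pin-transferred to 9.74 nM–152 uM final (activator) or from 7.32 nM upwards (inhibitor). Fluorescence Ex/Em 480/540 nm read at 5 and 30 min, then after adding cAMP or buffer, at room temperature.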

The target is the same in test [5]. Briefly: Counterscreen qHTS for agonist of cAMP-regulated guanine nucleotide exchange factor 3 (EPAC1) (AID 1645889). Also: % of control where 0% means no effect; nearly all actives have a fitted effect of over 40% in size. Put shortly:
as §1

Results filed as inconclusive are left out. Unmarked numbers belong to inactive results. Active and inactive are the calls of the source. Calls follow the shape of the dose curve; as a rule, active = well fitted curve in the direction sought with a large enough effect; inconclusive = small, poorly fitted or top-dose-only effect, or another doubt; inactive = no such curve, though single readings can be large; an effect the other way counts as inactive or inconclusive.

Chain of Rap guanine nucleotide exchange factor 3 (Homo sapiens) (O95398 whole entry, looked up): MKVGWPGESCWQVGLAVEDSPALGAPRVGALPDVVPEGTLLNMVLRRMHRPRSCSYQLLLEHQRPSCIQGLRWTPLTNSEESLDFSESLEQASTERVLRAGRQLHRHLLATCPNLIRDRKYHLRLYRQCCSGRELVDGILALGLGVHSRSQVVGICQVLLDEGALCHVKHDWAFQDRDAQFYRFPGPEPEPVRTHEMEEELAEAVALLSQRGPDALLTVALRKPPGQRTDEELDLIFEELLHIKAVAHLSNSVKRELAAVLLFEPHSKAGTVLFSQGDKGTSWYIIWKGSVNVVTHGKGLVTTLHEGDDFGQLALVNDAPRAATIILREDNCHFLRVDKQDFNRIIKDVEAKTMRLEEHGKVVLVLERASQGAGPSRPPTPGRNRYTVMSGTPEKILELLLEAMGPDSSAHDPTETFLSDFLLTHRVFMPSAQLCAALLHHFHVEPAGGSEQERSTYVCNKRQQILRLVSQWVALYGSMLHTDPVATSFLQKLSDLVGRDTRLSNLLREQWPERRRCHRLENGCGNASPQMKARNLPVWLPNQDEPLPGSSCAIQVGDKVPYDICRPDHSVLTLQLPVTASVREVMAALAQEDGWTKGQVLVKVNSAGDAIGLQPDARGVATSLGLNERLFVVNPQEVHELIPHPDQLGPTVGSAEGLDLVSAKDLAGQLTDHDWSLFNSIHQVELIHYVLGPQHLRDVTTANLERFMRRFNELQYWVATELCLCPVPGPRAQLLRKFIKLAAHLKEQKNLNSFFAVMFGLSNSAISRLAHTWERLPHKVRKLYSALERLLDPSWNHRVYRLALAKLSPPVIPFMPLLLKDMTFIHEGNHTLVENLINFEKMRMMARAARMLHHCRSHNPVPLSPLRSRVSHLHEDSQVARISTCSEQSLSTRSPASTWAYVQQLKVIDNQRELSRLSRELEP
Chain of Rap guanine nucleotide exchange factor 4 (Homo sapiens) (Q8WZA2 whole entry, looked up): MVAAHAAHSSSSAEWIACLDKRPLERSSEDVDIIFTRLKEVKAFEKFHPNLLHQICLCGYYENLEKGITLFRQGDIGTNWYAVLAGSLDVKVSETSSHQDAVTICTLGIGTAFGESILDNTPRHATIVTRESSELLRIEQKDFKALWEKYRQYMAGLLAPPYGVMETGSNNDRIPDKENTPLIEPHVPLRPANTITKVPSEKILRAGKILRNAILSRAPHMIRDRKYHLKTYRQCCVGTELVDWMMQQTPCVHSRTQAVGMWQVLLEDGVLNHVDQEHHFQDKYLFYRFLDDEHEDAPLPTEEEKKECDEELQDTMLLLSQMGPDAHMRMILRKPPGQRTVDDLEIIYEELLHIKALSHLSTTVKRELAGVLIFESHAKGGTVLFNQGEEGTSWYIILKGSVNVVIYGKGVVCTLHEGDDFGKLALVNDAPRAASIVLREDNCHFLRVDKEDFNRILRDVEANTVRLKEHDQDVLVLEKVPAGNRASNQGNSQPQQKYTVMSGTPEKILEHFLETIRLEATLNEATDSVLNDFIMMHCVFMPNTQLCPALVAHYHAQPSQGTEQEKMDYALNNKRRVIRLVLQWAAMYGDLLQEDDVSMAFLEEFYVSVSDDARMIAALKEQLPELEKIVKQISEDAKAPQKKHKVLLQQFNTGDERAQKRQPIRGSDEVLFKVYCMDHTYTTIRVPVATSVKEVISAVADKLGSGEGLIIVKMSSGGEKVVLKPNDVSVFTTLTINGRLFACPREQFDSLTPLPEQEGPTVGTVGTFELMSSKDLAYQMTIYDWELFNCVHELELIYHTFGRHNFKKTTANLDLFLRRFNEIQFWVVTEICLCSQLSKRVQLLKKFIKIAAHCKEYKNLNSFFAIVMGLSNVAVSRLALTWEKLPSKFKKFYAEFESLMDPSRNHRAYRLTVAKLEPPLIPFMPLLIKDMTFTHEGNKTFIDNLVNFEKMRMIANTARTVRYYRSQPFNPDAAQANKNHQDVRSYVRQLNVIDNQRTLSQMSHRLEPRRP

For the molecule `COc1ccc(N=C2NC(=O)S/C2=C\c2ccc(N(C)C)cc2)cc1`, the Potency result in test [1], in test [2], in test [3], in test [4] and in test [5] was “inactive” in each case.
Turning to `O=C(CN1CCCC1)Nc1ccccc1Sc1ccc(Cl)cc1`, the Potency entry in test [1], in test [2], in test [3], in test [4] and in test [5] was “inactive” each time.
`C[C@H](CO)N1C[C@H](C)[C@@H](CN(C)C)Oc2c(NS(=O)(=O)c3ccccc3)cccc2C1=O`: the Potency entry in test [1], in test [2], in test [3], in test [4] and in test [5] was “inactive” throughout.
With `O=C(CCCN1C(=O)/C(=C/c2ccccc2)SC1=S)Nc1ccccc1O`, the Potency entry in test [1], in test [2], in test [3], in test [4] and in test [5] was “inactive” each time.
For `N=c1c(S(=O)(=O)c2ccc(Br)cc2)cc2c(=O)n3ccccc3nc2n1C1CCCC1`, the Potency entry in test [1], in test [2], in test [3], in test [4] and in test [5] was “inactive” in each case.
Turning to `O=C(O)c1ccccc1NS(=O)(=O)c1ccc(N/N=C/c2cccc(O)c2O)c([N+](=O)[O-])c1`, the Potency in test [1] is 9.53 µM (active). In addition, the Potency entry in test [2], in test [3], in test [4] and in test [5] was “inactive” in each case.
For the molecule `O=C(O)CN1C(=O)/C(=C\c2cc(Br)ccc2OCc2ccccc2Cl)SC1=S`, in test [1], the Potency is 33.8 µM (active). Also, the Potency result in test [2], in test [3], in test [4] and in test [5] was “inactive” each time.
Take `Cc1ccc(Cl)cc1N1CCN(C(=O)c2cccc3c(=O)c(C)c(-c4ccccc4)oc23)CC1`: the Potency result in test [1] and in test [2] was “inactive” in each case. The activation in test [3] is 13% [at 17.1 µM, percent relative to cAMP agonist control]; in test [5] it was 25.9% [at 30.8 µM]. Besides, in test [4], the activity change, negative = inhibition was -10.3% [at 30.8 µM].
As for `CCOC(=O)c1c(NC(=O)/C=C/C(=O)O)sc(C)c1-c1ccc(C(C)(C)C)cc1`, the Potency in test [1] is 42.6 µM (active). Moreover, the Potency result in test [2], in test [3], in test [4] and in test [5] was “inactive” in each case.
With `COc1ccc([C@H]2CC(=O)C=C(c3cc(OC)ccc3OC)C2)cc1`, the Potency result in test [1], in test [2], in test [3], in test [4] and in test [5] was “inactive” in each case.
With `CCC(=O)N1N=C(c2ccc(Cl)cc2)CC1c1ccco1` (stereo not given), the Potency result in test [1], in test [2], in test [3], in test [4] and in test [5] was “inactive” each time.
As for `COC(=O)C1=C(C)N(CCCC(=O)O)C(=O)NC1c1ccc(-c2ccccc2)cc1` (stereo not given), the Potency result in test [1], in test [2], in test [3], in test [4] and in test [5] was “inactive” each time.
Regarding `Cc1ccc2c(c1)C(=O)CC(c1ccccc1)S2` (stereo not given), the Potency result in test [1] and in test [2] was “inactive” each time. Further, the activation is -3.98% [at 17.1 µM, percent relative to cAMP agonist control] in test [3] and 6.35% [at 30.8 µM] in test [5]. In addition, the activity change, negative = inhibition in test [4] was -21.7% [at 30.8 µM].
Consider `COc1cccc(-c2nc(CS(=O)(=O)CC(=O)N3CCN(C)CC3)c(C)o2)c1`, for which the Potency result in test [1], in test [2], in test [3], in test [4] and in test [5] was “inactive” throughout.
On to `CCOc1ccc(Br)cc1S(=O)(=O)Nc1ccc(S(=O)(=O)Nc2cc(C)on2)cc1`, for which the Potency in test [1] was 19 µM (active). For the same molecule, the Potency result in test [2], in test [3], in test [4] and in test [5] was “inactive” throughout.
For the molecule `CCCS(=O)(=O)NC(=O)C1(C)CCN(C(=O)c2cccc(OC(F)(F)F)c2)C1` (stereo not given), the Potency entry in test [1], in test [2], in test [3], in test [4] and in test [5] was “inactive” each time.
On to `O=C(O)CCSc1nnc(COc2cccc3ccccc23)n1-c1cccc(Cl)c1`, for which the Potency result in test [1], in test [2], in test [3], in test [4] and in test [5] was “inactive” in each case.
For `CC(=O)c1c(-c2ccccc2)c2cc(Cl)ccc2n(C)c1=O`, the Potency entry in test [1] and in test [2] was “inactive” throughout. The activation in test [3] is -9.72% [at 17.1 µM, percent relative to cAMP agonist control]; in test [5], 9.36% [at 30.8 µM]. Moreover, in test [4], the activity change, negative = inhibition was -1.67% [at 30.8 µM].
Take `O=C1CCc2cc(S(=O)(=O)NCc3ccc(F)cc3)cc3c2N1CC3`: the Potency result in test [1], in test [2], in test [3], in test [4] and in test [5] was “inactive” each time.
On to `CCOC(=O)C1=C(N)c2ccccc2CC1C1CCCC1` (stereo not given), for which the Potency entry in test [1], in test [2], in test [3], in test [4] and in test [5] was “inactive” in each case.
In the case of `O=[N+]([O-])c1cc(/C=N/O)ccc1Oc1ccccc1Cl`, the Potency result in test [1], in test [2], in test [3], in test [4] and in test [5] was “inactive” in each case.
Regarding `Clc1cccc(-c2ccc3nccn3c2)c1Cl`, the Potency entry in test [1], in test [2], in test [3], in test [4] and in test [5] was “inactive” throughout.
`Nc1nc(C(c2ccccc2)c2ccccc2)cs1`: the Potency result in test [1], in test [2], in test [3], in test [4] and in test [5] was “inactive” each time.
